# Rows were chosen to be rich in hits. Some 1.1% of all compounds tested hit in one or more screens of this group.
# BAP1 inh – blocks human BAP1 ubiquitin-AMC hydrolysis; Q92560; AID 436; calls only at 20 µM; recombinant BAP1, Ub-AMC hydrolysis fluorescence kinetic; active compounds read low; actives 0.48% (n = 72,000);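 active = activity remaining at or below 50% of control, provided the compound also passes the data quality filters; inactive = the rest, including low values that fail the filters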
# HePTP inhibitor – blocks human HePTP tyrosine phosphatase. actives 0.64% (n = 110,000). P35236. AID 521. inhibition, % at 20 µM. recombinant HePTP phosphatase activity, OD absorbance; in the data active = inhibition above about 50%
# FXIa mix inh – inhibitors of human coagulation factor XIa, pooled mixtures | P03951 | purified FXIa, fluorogenic substrate | inhibition, % at 5 µM | actives 0.19% (n = 62,000) | AID 680;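 note: each value is inhibition by a whole ten-compound pool holding the compound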
# CatG inh – cathepsin G (human) inhibition | purified enzyme, AMC-tetrapeptide fluorescence, pooled mixtures | inhibition, % at 5 µM (by protocol) | actives 0.2% (n = 62,000);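 active = inhibition above 20% in each of the two mixture wells holding the compound; inactive = inhibition of 20% or less in either well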
# FXIIa inh mix – blocks human factor XIIa in pooled compound mixtures; actives 0.2% (n = 62,000); purified FXIIa, fluorogenic substrate; inhibition, % at 5 µM; P00748
# C1s block – blocks human complement C1s protease activity. actives 0.16% (n = 62,000). P09871. mean inhibition % of two 10-compound mixtures (active compounds read high), % at 5 µM (by protocol). purified C1s, fluorogenic AMC substrate, pooled mixtures;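 active = inhibition above 20% in each of the two 10-compound mixture wells holding the compound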
# Target sequence (P09871 16-437 limits assumed): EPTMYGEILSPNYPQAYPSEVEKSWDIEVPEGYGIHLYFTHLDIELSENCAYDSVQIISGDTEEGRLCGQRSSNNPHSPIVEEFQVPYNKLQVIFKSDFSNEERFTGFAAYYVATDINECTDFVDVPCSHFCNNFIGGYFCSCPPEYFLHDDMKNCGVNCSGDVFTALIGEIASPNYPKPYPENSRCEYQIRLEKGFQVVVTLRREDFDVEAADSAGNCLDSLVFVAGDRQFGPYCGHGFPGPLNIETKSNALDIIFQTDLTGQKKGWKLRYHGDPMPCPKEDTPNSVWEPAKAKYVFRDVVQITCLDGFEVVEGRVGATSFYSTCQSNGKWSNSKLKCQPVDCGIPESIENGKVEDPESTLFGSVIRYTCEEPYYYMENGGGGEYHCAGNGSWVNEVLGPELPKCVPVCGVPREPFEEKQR
# Target sequence (P09871 438-688 limits assumed): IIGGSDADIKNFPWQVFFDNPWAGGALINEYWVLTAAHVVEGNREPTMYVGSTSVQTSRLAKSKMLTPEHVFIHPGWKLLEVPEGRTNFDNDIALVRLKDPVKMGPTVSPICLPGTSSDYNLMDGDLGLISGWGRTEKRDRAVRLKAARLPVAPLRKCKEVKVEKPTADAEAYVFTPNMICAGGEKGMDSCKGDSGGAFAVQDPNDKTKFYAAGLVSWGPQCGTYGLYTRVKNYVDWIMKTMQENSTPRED
# Hits are given with their value; – = inactive; · = not tested or not shown; ! = not active in a repeat. Cut-off read from the data, not from the text of the source, unless noted: active = inhibition above about 20% (passing the limit was not always enough); inactive = the rest.
SMILES,BAP1 inh,HePTP inhibitor,FXIa mix inh,CatG inh,FXIIa inh mix,C1s block
O=C(CNC(=O)c1ccc(F)cc1)N=Nc1c(O)n(Cc2ccc3c(c2)OCO3)c2ccccc12,·,–,·,·,·,·
C=CCc1ccc(OCC(O)CN2C(C)CCCC2C)c(OC)c1 (stereo not drawn),·,–,·,·,·,·
CCN(CC)CCCNC(=O)c1cccc([N+](=O)[O-])c1C,·,–,·,·,·,·
O=C(NCc1ccco1)c1noc2c1CCCCC2,–,–,–,–,–,–
CCOc1ccc(S(=O)(=O)N(CC(=O)O)c2ccc(C)cc2)cc1,–,–,–,–,48,–
O=[N+]([O-])c1cccc2c1NC(c1ccc(Cl)cc1)C1CC=CC21 (stereo not drawn),·,104.3,·,·,·,·
CCOC(=O)c1ccc(N2NC(=O)/C(=C/c3ccc(C=O)cc3)C2=O)cc1,·,95.7,·,·,·,·
O=C1N=c2ccccc2=C1c1sc(=S)n(-c2ccc(C(=O)O)cc2)c1O,·,100.0,·,·,·,·
C=CCc1cccc2cc(C(=O)Nc3ccc(OCC)cc3)c(=O)oc12,·,–,·,·,·,·
Cc1c(C#N)c2nc3ccccc3n2c(=O)/c1=C/c1sc2ccccc2c1O,·,–,·,·,·,·
Cc1ccc(C)n1-c1cccc(C(=O)O)c1,·,·,–,–,–,–
COc1ccc(N2C(=O)C3CCCN3C2c2cccc(C)c2)cc1Cl (stereo not drawn),–,–,–,–,23,–
Cc1ccc(SCc2[nH]nc3c2C(c2ccco2)C(C#N)=C(N)O3)cc1 (stereo not drawn),–,–,–,–,–,–
CNc1nc(Nc2cccc([N+](=O)[O-])c2)nc(OCC(F)(F)F)n1,·,105,·,·,·,·
CCOn1c(=O)c(-c2cc3ccccc3o2)[n+]([O-])c2ccccc21,–,–,24,–,–,–
COc1ccc(N2C(=O)/C(=C/c3cc([N+](=O)[O-])cc(OC)c3O)SC2=S)cc1,·,104.3,·,·,·,·
Cn1c(=O)c2c(ncn2CN2C(=O)c3ccccc3C2=O)n(C)c1=O,·,–,·,·,·,·
O=C(Nc1ccc(OC(F)(F)F)cc1)c1ccccc1I,·,–,·,·,·,·
O=C1C=CC(=O)C(/C(=C/NCc2ccccc2)[N+](=O)[O-])=C1,·,104,·,·,·,·
CCCn1c(SCC(=O)Nc2ccccc2C(=O)OC)nc2c1c(=O)n(C)c(=O)n2C,–,–,–,–,–,–
COCCNC(=O)c1noc2c1CCc1cc(OC)ccc1-2,–,–,–,50,–,–
CCOC(=O)c1ccc(N2NC(=O)/C(=C/c3cccc(OC)c3O)C2=O)cc1,·,55.4,·,·,·,·
COc1ccccc1N=Cc1nc(-c2ccccc2)oc1OC(C)=O,–,–,50,26,–,–
COc1ccc(N(C)CN2C(=O)CSC2=O)cc1,·,–,·,·,·,·
CC1CC(O)N(C(=O)c2ccccc2O)N1C (stereo not drawn),·,–,·,·,·,·
SMILES,BAP1 inh,HePTP inhibitor,FXIa mix inh,CatG inh,FXIIa inh mix,C1s block
CCCCN1C(=O)/C(=C2\SC(N3CCCCC3)=NC2=O)c2ccccc21,–,–,–,–,–,22.8
CCOC(=O)c1ccc(N2NC(=O)/C(=C/c3cc(Br)ccc3O)C2=O)cc1,·,75.4,·,·,·,·
COc1ccc2c(c1)CCc1c(C(=O)NC3CCCCC3)noc1-2,–,–,–,74,–,–
O=C(Nc1ccc2nc(C3CC3)n(Cc3ccc(F)cc3)c(=O)c2c1)c1ccco1,–,–,–,–,–,–
Cc1cc(OCC(=O)Nc2ccc(-c3nc4ncccc4o3)cc2)ccc1Cl,·,63.1,·,·,·,·
CCOc1cc2[nH]c(=S)n(CC3CCCO3)c(=O)c2cc1OCC (stereo not drawn),–,–,–,–,–,22
Cc1ccc(SCc2[nH]nc3c2C(c2ccc(C)o2)C(C#N)=C(N)O3)cc1 (stereo not drawn),–,–,85.9,–,–,–
COc1ccc2c(c1)CCc1c(C(=O)NCCCn3ccnc3)noc1-2,–,–,–,36,–,–
O=C(c1ccc2c(c1)OCO2)N1CCN(c2ccc(Cl)cc2)CC1,–,102!,–,–,–,–
CN1C(C)(C)CC(OC(=O)c2ccccc2C(=O)OC2CC(C)(C)N(C)C(C)(C)C2)CC1(C)C,·,–,·,·,·,·
O=c1c2c(nc3cc(-c4ccco4)[nH]n13)CCS2,·,100,·,·,·,·
CC(=O)NS(=O)(=O)c1ccc(NC(=O)c2ccc([N+](=O)[O-])cc2[N+](=O)[O-])cc1,·,70,·,·,·,·
Cc1cc(C)n2c(SCc3ccc(C#N)cc3)nnc2n1,–,–,–,–,–,–
CC(=O)Oc1ccc2c3c(c(=O)oc2c1OC(C)=O)CCCC3,·,–,·,·,·,·
CC1CCc2c(sc(NC(=O)c3ccc(Cl)c(Cl)c3)c2C(N)=O)C1 (stereo not drawn),·,104.7,·,·,·,·
COc1ccc(S(=O)(=O)N(CC(=O)Nc2ccccc2OC)Cc2ccccc2)cc1,·,–,·,·,·,·
Cc1ccc(C)n1-c1ccc(O)c(C(=O)O)c1,·,104,·,·,·,·
COc1ccc2c(c1)CCc1c(C(=O)NCCN3CCOCC3)noc1-2,–,–,–,58,–,–

# From PubChem
